Measured values: PubChem BioAssay (NCATS)
Values joined by “and” are separate entries in the source; they are usually repeats but may differ in a detail not shown here. Identical values can stand only once. Results filed as inconclusive are left out. Some compounds were tested as several samples or in several runs, with calls that do not always agree. Active and inactive are the calls of the source. Calls follow the shape of the dose curve; as a rule, active = well fitted inhibition curve with a large enough effect; inconclusive = small, poorly fitted or top-dose-only effect; inactive = flat fitted curve, though single readings scatter.

target: Phospholipid hydroperoxide glutathione peroxidase GPX4 (Homo sapiens) (UniProt P36969); assay: Primary qHTS Assay for Inhibitors of Recombinant Selenoprotein Glutathione Peroxidase 4 (GPX4) (AID 1845192); details: recombinant GPX4, GR-coupled NADPH fluorescence, 15 min; series mostly up to 50 µM; activity change, negative = inhibition: at the top concentration; also: nearly all actives have a fitted effect of over 65% in size
Sequence (P36969 whole entry, looked up): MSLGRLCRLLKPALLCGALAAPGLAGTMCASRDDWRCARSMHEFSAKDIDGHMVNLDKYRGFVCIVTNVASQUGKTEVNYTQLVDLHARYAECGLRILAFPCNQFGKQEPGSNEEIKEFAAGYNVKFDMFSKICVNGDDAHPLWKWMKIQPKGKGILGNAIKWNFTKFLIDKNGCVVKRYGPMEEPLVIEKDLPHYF
Description: Assay Provider: Elias S.J. Arner MD PhD.
Department of Medical Biochemistry and Biophysics
Karolinska Institutet, Solna, Stockholm, Sweden
Selenoprotein glutathione peroxidases (GPX), like the ubiquitously expressed GPX1 and the ferroptosis modulator GPX4, enact their antioxidant activities by reducing hydroperoxides using glutathione. […] GPX1 and GPX4 inhibitors have thus shown promise as anti-cancer agents. Existing inhibitors are often promiscuous, or modulate GPX activity only indirectly, so novel direct inhibitors identified through screening against GPX1 and GPX4 could be valuable. Here, we developed optimized glutathione reductase (GR)-coupled GPX assays for the biochemical high-throughput screen (HTS) of almost 12,000 compounds with known mechanisms of action. Initial hits were triaged using a GR counter-screen, assessed for isoform specificity using a separate GPX2 assay, and were assessed for general selenocysteine-targeting activity using a thioredoxin reductase (TXNRD1) assay. With this suite of assays, we identified novel GPX1/GPX2- and GPX4-specific inhibitors and can here present a validated pipeline for future discovery research for selenoprotein-targeting agents.
SEQUENCE No. (e.g., 1, 2, 3, etc.); […] (e.g., Cells, Incubation, Reagent, etc.); VALUE; DESCRIPTION.
1; Reagent 1; 3 uL; 333.33 nM GPx4 enzyme or no enzyme control in 1536-well, black, solid Greiner assay plate.
2; Compound; 25 nL; Kalypsis pin tool (Wako USA) equipped with a 1536-well pin head.
3; Incubation; 30 min; room temperature.
4; Reagent 2; 1 uL; 500 nM GR, 5 mM GSH, 2.5 mM NADPH solution
5; Reagent 3; 1 uL; 2.5 mM CHP in 50% EtOH.
6; Detection; Fluorescence; ViewLux microplate reader, excitation 340 nm and emission 450 nm.
7; Incubation; 15 min; room temperature.
8; Detection; Fluorescence; ViewLux microplate reader, excitation 340 nm and emission 450 nm.
NOTES (numbers refer to Sequence numbers above)
1. 3 µL of 333.33 nM GPX4 and 0.016% BSA in assay buffer (50 mM Tris-HCl, 2 mM EDTA (pH 7.5), 150 mM NaCl) was added to columns 3-48 of 1536-well plates using a BioRAPTR Flying Reagent Dispenser (Let's Go Robotics (LGR), Carlsbad, CA). A no-enzyme control (0.01% BSA in TES assay buffer) was added to columns 1-2.
2. 25 nL, library and DMSO controls were added to each well with a pin tool (Kalypsys).
3. The assay plates were incubated for 30 minutes at room temperature.
4. 1 µL of master mix (500 nM glutathione reductase (GR), 5 mM reduced glutathione (GSH), 2.5 mM NADPH in assay buffer) was added.
5. 1 µL of cumene hydroperoxide (CHP) ([2.5 mM] in 50% EtOH) was then added within 5 minutes to initiate the reaction. Final concentrations were: 200 nM GPX4, 1 mM GSH, 0.5 mM CHP, 0.5 mM NADPH, 100 nM GR, 0.01% BSA.
6. Initial fluorescence readout (t=0) at 340/450 nm was measured using a ViewLux multimodal detector (PerkinElmer, Waltham, MA).
8. Endpoint fluorescence readout (t=15) at 340/450 nm was measured 15 min after room temperature incubation.
Potency is read from the fitted curve at half-maximal effect.

SMILES	Potency	activity change, negative = inhibition	outcome
CC(C)(C)NCC(O)c1ccc(O)c(CO)n1 (stereo not given)	12.6 µM (active)	–	–
CN1CCN(C(c2ccccc2)c2ccc(Cl)cc2)CC1 (stereo not given)	–	-27.5% (inactive)	–
CCOC(=O)c1c[nH]c2cc(OCC(C)C)c(OCC(C)C)cc2c1=O	–	-21.4% (inactive)	–
COC(=O)CCC[N+](C)(C)C	–	-14.3% (inactive)	–
CCCC(=O)Nc1c(I)cc(I)c(CC(CC)C(=O)O)c1I (stereo not given)	–	-10.2% (inactive)	–
CC(=O)[O][Al][O]C(C)=O	–	-11.7% [at 9.73 µM] (inactive)	–
C(=C\c1ccncc1)/c1ccccc1	–	–	inactive [at 100 µM]
c1ccc2ccccc2c1	–	–	inactive
CCC(O)c1ccccc1 (stereo not given)	–	-5.97% (inactive)	–
CNC(=O)OCc1cccc(COC(=O)NC)n1	–	–	inactive
NC(=O)OCC(O)COc1ccc(Cl)cc1 (stereo not given)	–	-17.4% (inactive)	–
O=C(CCCN1CCC(C(=O)c2ccc(F)cc2)CC1)c1ccc(F)cc1	–	-13.5% (inactive)	–
C=CC[N+]1([C@H]2C[C@H]3[C@@H]4CC[C@H]5C[C@H](O)[C@@H](N6CCOCC6)C[C@]5(C)[C@H]4CC[C@]3(C)[C@H]2OC(C)=O)CCCC1	inactive	–	–
NC(=S)NS(=O)(=O)c1ccc(N)cc1	–	-17.3% (inactive)	–
C[C@@H]1C[C@H]2[C@@H]3C[C@H](F)C4=CC(=O)C=C[C@]4(C)[C@@]3(Cl)[C@@H](O)C[C@]2(C)[C@H]1C(=O)COC(=O)C(C)(C)C	–	-11.3% (inactive)	–
Cc1ncc(C[n+]2csc(CCO)c2C)c(N)n1	–	–	inactive
Nc1ccc(N=Nc2ccccc2)c(N)n1	–	-16.3% (inactive)	–
Cc1cccc(C)c1NC(=O)C1CCCCN1C (stereo not given)	–	–	inactive
CNC(=O)C[C@@H](N)C(=O)N[C@@H](C(=O)N[C@@H]1C(=O)N2[C@@H]1SC(C)(C)[C@@H]2C(=O)O)c1ccc(O)cc1	–	-6.99% (inactive)	–
Cc1c(O)c(=O)ccn1C	–	-16.9% [at 100 µM] (inactive)	–

SMILES	Potency	activity change, negative = inhibition	outcome
C=CC[C@@H]1/C=C(\C)C[C@H](C)C[C@H](OC)[C@H]2O[C@@](O)(C(=O)C(=O)N3CCCC[C@H]3C(=O)O[C@H](/C(C)=C/[C@@H]3CC[C@@H](O)[C@H](OC)C3)[C@H](C)[C@@H](O)CC1=O)[C@H](C)C[C@@H]2OC	inactive and 2.82 µM (active)	–	–
COC(=O)c1ccccc1O	–	–	inactive
FC(F)(F)C(F)(F)C(F)(F)C(F)(F)C(F)(F)F	–	–	inactive
N=C(N)c1ccc(/C=C/c2ccc(C(=N)N)cc2O)cc1	–	-23.4% (inactive)	–
CCCCCCCCCCCC(=O)OCC(O)CO (stereo not given)	–	–	inactive
NC[C@@H]1O[C@H](O[C@H]2[C@@H](O)[C@H](O[C@@H]3[C@@H](O)[C@H](N)C[C@H](N)[C@H]3O[C@H]3O[C@H](CO)[C@@H](O)[C@H](O)[C@H]3N)O[C@@H]2CO)[C@H](N)[C@@H](O)[C@@H]1O	–	–	inactive [at 0.409 µM]
CC(=O)Nc1c(I)c(C(=O)N[C@H]2C(O)O[C@H](CO)[C@@H](O)[C@@H]2O)c(I)c(N(C)C(C)=O)c1I (stereo not given in full)	–	–	inactive
CCSc1ccc2c(c1)N(CCCN1CCN(C)CC1)c1ccccc1S2	–	-20.3% (inactive)	–
N[C@@H](Cc1cc(I)c(Oc2ccc(O)c(I)c2)c(I)c1)C(=O)O	inactive and 14.1 µM (active)	–	–
O=[N+]([O-])c1c(Cl)cccc1-c1c[nH]cc1Cl	–	-1.51% (inactive)	–
CCCC(CCC)C(=O)OC1C[C@H]2CC[C@@H](C1)[N+]2(C)C (stereo not given in full)	–	–	inactive
CC(C)(C)c1ccc2c(S(=O)(=O)O)c(C(C)(C)C)ccc2c1	12.6 µM (active)	–	–
C=C(C)C1CC=C(C)CC1 (stereo not given)	–	-21.2% [at 100 µM] (inactive)	–
Cc1ccc(S(=O)(=O)O)cc1C	–	–	inactive
O=C(O)c1cc(O)c2c(c1)[C@H]([C@H]1c3cc(C(=O)O)cc(O)c3C(=O)c3c(O[C@@H]4O[C@H](CO)[C@@H](O)[C@H](O)[C@H]4O)cccc31)c1cccc(O[C@@H]3O[C@H](CO)[C@@H](O)[C@H](O)[C@H]3O)c1C2=O	1.12 µM (active)	–	–
COc1ccc2c(=O)c(C)c(-c3ccccc3)oc2c1CN(C)C	–	-16.4% (inactive)	–
O=C1c2ccccc2C(=O)c2c1ccc(O)c2O	–	-3.45% (inactive)	–
CC(C)(C)C(=O)OCC(=O)[C@H]1CC[C@H]2[C@@H]3CCC4=CC(=O)CC[C@]4(C)[C@H]3CC[C@]12C	–	–	inactive
CC1CC(OC(=O)C(O)c2ccccc2)CC(C)(C)C1 (stereo not given)	inactive	–	–
CCCCC(CC)CCC(CC(C)C)OS(=O)(=O)O (stereo not given)	10 µM (active)	–	–
